Experimental findings from PubChem BioAssay (Tox21) are described below.

Assay [1] is described as follows: qHTS assay to identify small molecule agonists of H2AX (AID 1224845; active = well fitted activation curve with a large enough effect in the signal ratio in the repeat runs, not every such curve was filed as active; the % refers to the signal ratio). The essentials: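 Phospho-H2AX Ser139 measured by HTRF (ex 320 nm; em 665 and 620 nm) after 24 hr antibody incubation. Compounds, 15 concentrations, 0.76% DMSO, were applied to CHO-K1 cells for 3hr at 37C before lysis.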
A general note: In qHTS, concentration-response curves come from the screen itself.

Assay [2] can be described thus: qHTS assay to identify small molecule agonists of the hypoxia (HIF-1) signaling pathway (AID 1224846; active = well fitted activation curve with a large enough effect in the signal ratio in the repeat runs, not every such curve was filed as active; the % refers to the signal ratio). An outline of the steps: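 HRE-bla ME-180 beta-lactamase reporter cells in medium with 0.5% dialyzed FBS, pre-incubated 5 h then exposed to compounds 17 h at 37C, 5% CO2; reporter induction read with CCF4-AM FRET substrate.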
The nature of assay [3]: qHTS assay to identify small molecule agonists of H2AX - cell viability counter screen (AID 1224847; calls by dose curve; also: nearly all actives have a fitted effect of over 30% in size; also: potency is read from the fitted curve at half-maximal effect). An outline of the steps:
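Read-out: CellTiter-Glo luminescence, 30 min RT. Cells: wild-type CHO-K1, 1000/well, 10% FBS, plated overnight at 37C. Treatment: 15 concentrations, 3 hr, 37C, 0.76% DMSO.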

The nature of assay [4]: qHTS assay to identify small molecule antagonists of the estrogen related receptor (ERR) signaling pathway from Tox21 library (AID 1224848). Also: nearly all actives have a fitted effect of over 50% in size. Also: potency is read from the fitted curve at half-maximal effect. An outline of the steps:
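Reading was by luminescence 30 min after ONE-Glo addition. Before that, ERR cells at 2,000 per well had rested 6 h at 37 C/5% CO2 and then received pin-tooled compounds in DMSO for 18 h at 37 C.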

Assay [5] in a line: qHTS assay to identify small molecule agonists of the estrogen related receptor (ERR) signaling pathway from Tox21 library (AID 1224849; calls by dose curve; also: nearly all actives have a fitted effect of over 15% in size). Conditions: ERR reporter cell line, ONE-Glo luciferase, 18 h; at 92.4 µM (top of the series) unless noted. An outline of the steps:
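ERR reporter cells (NTP line) pre-incubated 6 hours at 37 C, then exposed to compounds for 18 hours at 37 C. ONE-Glo luciferase luminescence was read after 30 minutes at room temperature.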

The nature of assay [6]: qHTS RealTime-Glo MT Cell Viability Assay in HepG2 cells - 24 hour (AID 1224867). Also: nearly all actives have a fitted effect of over 50% in size. The essentials:
(§1)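 Tox21 10K library screened in qHTS format on HepG2 cells carrying RealTime-Glo reagents. Compounds were added after a 5 h preincubation, and the luminescent signal from continuous culture was measured repeatedly during 40 h treatment.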

Assay [7] in a line: qHTS RealTime-Glo MT Cell Viability Assay in HEK293 cells - 32 hour (AID 1224868). Also: top concentration of the series differs between compounds; nearly all actives have a fitted effect of over 50% in size. An outline of the steps:
(§2)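 Luminescence generated by NanoLuc from substrate produced by living HEK293 cells served as the viability signal. Each value reflects the reading at its stated time point during continuous 40 h compound exposure at 37 C.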

A short description of assay [8]: A CellTox Green Cytotoxicity Assay to monitor cytotoxicity in HEK293 cells - 0 hour (AID 1224869). Also: nearly all actives have a fitted effect of over 50% in size. Also: potency is read from the fitted curve at half-maximal effect. The essentials: (§3)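 HEK293 cells, 600/well, were preincubated 5 hours and then exposed to compounds at 37 C for up to 40 hours. A cell-impermeant cyanine dye staining dead-cell DNA was read by fluorescence at 0, 8, 16, 24, 32 and 40 h time points.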
A short description of assay [9]: qHTS RealTime-Glo MT Cell Viability Assay in HepG2 cells - 40 hour (AID 1224870). Also: nearly all actives have a fitted effect of over 50% in size. An outline of the steps: (§4)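 Real-time viability: cells seeded at 600 per well together with NanoLuc and cell-permeant prosubstrate, compounds added after 5 h incubation. Luminescence tracked at 0, 8, 16, 24, 32 and 40 h of exposure.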
Assay [10] in a line: qHTS RealTime-Glo MT Cell Viability Assay in HEK293 cells - 16 hour (AID 1224872). The essentials: as §2
A short description of assay [11]: qHTS RealTime-Glo MT Cell Viability Assay in HepG2 cells - 8 hour (AID 1224873). Also: nearly all actives have a fitted effect of over 55% in size. The essentials: as §4
Assay [12] is described as follows: A CellTox Green Cytotoxicity Assay to monitor cytotoxicity in HEK293 cells - 24 hour (AID 1224875). Also: nearly all actives have a fitted effect of over 45% in size. Also: potency is read from the fitted curve at half-maximal effect. The essentials: as §3
Assay [13] is described as follows: A CellTox Green Cytotoxicity Assay to monitor cytotoxicity in HepG2 cells - 16 hour (AID 1224876). Also: nearly all actives have a fitted effect of over 45% in size. Also: potency is read from the fitted curve at half-maximal effect. An outline of the steps:
(§5)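 HepG2 cells, 600/well, preincubated 5 h with CellTox Green dye, then exposed to Tox21 compounds in DMSO at 37 C for up to 40 h. Dead-cell DNA fluorescence read at the indicated time point.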

A short description of assay [14]: qHTS RealTime-Glo MT Cell Viability Assay in HepG2 cells - 32 hour (AID 1224877). Also: nearly all actives have a fitted effect of over 55% in size. An outline of the steps:
as §1

A short description of assay [15]: A CellTox Green Cytotoxicity Assay to monitor cytotoxicity in HepG2 cells - 24 hour (AID 1224878). Also: nearly all actives have a fitted effect of over 45% in size. Also: potency is read from the fitted curve at half-maximal effect. The essentials: as §5
Assay [16] in a line: A CellTox Green Cytotoxicity Assay to monitor cytotoxicity in HepG2 cells - 40 hour (AID 1224879). Also: nearly all actives have a fitted effect of over 40% in size. Also: potency is read from the fitted curve at half-maximal effect. An outline of the steps:
as §5

A short description of assay [17]: A CellTox Green Cytotoxicity Assay to monitor cytotoxicity in HEK293 cells - 32 hour (AID 1224881). Also: nearly all actives have a fitted effect of over 40% in size. Also: potency is read from the fitted curve at half-maximal effect. The essentials: as §3
Assay [18] is described as follows: A CellTox Green Cytotoxicity Assay to monitor cytotoxicity in HEK293 cells - 40 hour (AID 1224871). Also: nearly all actives have a fitted effect of over 45% in size. Also: potency is read from the fitted curve at half-maximal effect. An outline of the steps: as §3
Assay [19] can be described thus: qHTS RealTime-Glo MT Cell Viability Assay in HEK293 cells - 40 hour (AID 1224874). Also: nearly all actives have a fitted effect of over 50% in size. Conditions: RealTime-Glo luminescence; max response: stronger effect = lower value. The essentials:
(§6)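 600 cells/well were plated with the nonlytic NanoLuc/prosubstrate reagent, pre-incubated 5 h, then given 23 nL of compound in DMSO. Incubation at 37 C for 40 h, with luminescence from viable-cell-reduced substrate read repeatedly from 0 h.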

Assay [20] in a line: qHTS RealTime-Glo MT Cell Viability Assay in HEK293 cells - 0 hour (AID 1224880). An outline of the steps:
as §6

Values without a mark were called inactive. Results filed as inconclusive are left out. Active and inactive are the calls of the source. Unless noted, calls follow the shape of the dose curve; as a rule, active = well fitted curve in the direction sought with a large enough effect in the repeat runs; inconclusive = weak or mixed curves; inactive = no such curve, though single readings can be large; an effect the other way counts as inactive or inconclusive.
% is scaled to controls: 0 for no effect and ±100 for the full control effect.

`CO/N=C(/C(=O)OC)c1ccccc1COc1ccccc1C`: the Potency entry in [1], in assay [6], in assay [7], in assay [8], in assay [9] and in assay [10] was “inactive” each time. Further, the Potency result in assay [11], in [12], in assay [13], in assay [14], in [15] and in assay [16] was “inactive” throughout. For the same compound, the Potency result in assay [17] was “inactive”. Besides, the result in assay [2] was inactive. In addition, the Potency in [3] was 2.84 µM (active); in [4], 1.54 µM (active). For the same compound, the activity change, positive = activation in [5] was -47.7%.

With `CCOC(=O)COc1cc(-c2nn(C)c(OC(F)F)c2Cl)c(F)cc1Cl`, the Potency entry in assay [1], in assay [3], in [4], in assay [6], in [7] and in assay [8] was “inactive” in each case. For the same compound, the Potency entry in assay [9], in assay [18], in [10], in assay [11], in [12] and in assay [13] was “inactive” each time. In addition, the Potency result in [14], in assay [15], in [16] and in assay [20] was “inactive” throughout. Also, the result in [2] was inactive. Besides, in assay [5], the activity change, positive = activation was 3.17%. In addition, the max response in assay [19] is -5.9%.

As to `CCCCCCCCCCOC(=O)c1ccccc1C(=O)OCCCCCCCCCC`, the Potency entry in [1], in [3], in assay [4], in assay [6], in [7] and in [8] was “inactive” in each case. The Potency entry in assay [9], in [18], in assay [10], in assay [11], in assay [12] and in [13] was “inactive” each time. The Potency entry in [14], in assay [15] and in assay [16] was “inactive” throughout. Moreover, in assay [2], the result was inactive. In addition, the activity change, positive = activation in assay [5] was 1.79%.

Regarding `CCc1ccc(C(=O)NN(C(=O)c2cc(C)cc(C)c2)C(C)(C)C)cc1`, the Potency result in assay [1], in assay [3], in assay [6], in [7], in assay [8] and in assay [9] was “inactive” each time. For the same compound, the Potency result in assay [10], in [11], in assay [12], in assay [13], in [14] and in [15] was “inactive” in each case. For the same compound, the Potency entry in assay [16], in [20] and in assay [17] was “inactive” each time. For the same compound, the result in assay [2] was inactive. In [4], the Potency was 30.6 µM (active). In assay [5], the activity change, positive = activation was -56.4%. Also, in [19], the max response was -11.5%.

Regarding `NS(=O)(=O)C(F)(F)C(F)(F)C(F)(F)C(F)(F)C(F)(F)C(F)(F)C(F)(F)C(F)(F)F`, the Potency result in assay [1], in assay [3], in assay [4], in [6], in assay [7] and in assay [8] was “inactive” each time. For the same compound, the Potency result in [9], in assay [10], in assay [11], in assay [12], in [13] and in assay [14] was “inactive” each time. The Potency result in [17] is “inactive”. For the same compound, in assay [2], the compound was called inactive. Besides, the activity change, positive = activation in assay [5] is -39.9%. For the same compound, in assay [19], the max response was -4.36%.

For `COc1nn(C(=O)NS(=O)(=O)c2ccccc2OC(F)(F)F)c(=O)n1C`, the Potency result in assay [1], in [3], in [4], in [6], in [7] and in [9] was “inactive” throughout. Moreover, the Potency entry in [10], in [11], in assay [14] and in assay [20] was “inactive” in each case. Moreover, in assay [2], the call was inactive. In assay [5], the activity change, positive = activation is 1.4%. Besides, the Potency in assay [8] was 31.7 µM (active); in [18], 20 µM (active); in assay [12], 22.4 µM (active); in assay [13], 35.5 µM (active); in assay [15], 39.9 µM (active); in assay [16] it was 39.9 µM (active). Further, the Potency in assay [17] was 20 µM (active). Also, the max response in [19] was 12.6%.

In the case of `ClC=C(Cl)Cl`, the Potency entry in [1], in assay [3], in assay [4], in assay [6], in assay [7] and in assay [8] was “inactive” each time. In addition, the Potency entry in assay [9], in assay [18], in [10], in assay [11], in [12] and in [13] was “inactive” each time. The Potency entry in assay [14], in [15], in assay [16], in [20] and in assay [17] was “inactive” in each case. In addition, in [2], the compound was called inactive. Besides, the activity change, positive = activation in assay [5] was -0.0629%.
